Data published in PubChem BioAssay AID449762 (Southern Research Specialized Biocontainment Screening …, 2010).
Several values for one entry are separate records, joined by “and”; a condition that tells them apart may be missing. Equal values may be shown once. Out of some 330,000 compounds screened, about 1,900 (0.58%) were called active. About 4% were inconclusive and are not listed. Only a sample is shown. Potency and affinity values are given separately. A number with no mark means an inactive call. Cut-off read from the data, not from the text of the source: inconclusive = inhibition above about 70% without an active follow-up result; inactive = below that.

Assay: M. tuberculosis growth inhibition, HTS (AID 449762);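 note: bacterial growth assessed after seven days of incubation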
Conditions: M. tuberculosis H37Rv growth inhibition, 7H9 media; at 25 µM; hits give high values

SMILES	inhibition
O=c1ccc(-c2ccccc2)nn1Cc1ccccc1F	4.51%
COc1ccc(-c2cc(C(=O)NC(C)c3ccccn3)c3ccccc3n2)cc1OC (configuration not stated)	-9.49%
CC1=NN(c2ccccc2)C(=O)C1C(=O)c1cc([N+](=O)[O-])cc([N+](=O)[O-])c1 (configuration not stated)	-4.74%
CCCCCCCN1N=C(C)C(C(=O)c2ccccc2)C1=O (configuration not stated)	64.7%
CN1CC(=O)N2C(c3cccc([N+](=O)[O-])c3)c3[nH]c4ccccc4c3C[C@H]2C1=O (some centres not stated)	6.28%
CCOc1cc2c3c(c1)C1(Nc4ccccc4S1)C(=O)N3C(C)(C)CC2C (configuration not stated)	22.3%
CCOc1cc2c3c(c1)C1(OCCO1)C(=O)N3C(C)(C)CC2C (configuration not stated)	8.79%
O=C(CN1CCN(c2ccccc2)CC1)NC(=O)NCc1ccco1	-5.69%
CC(=O)Nc1ccc(S(=O)(=O)N(C)CC(=O)NC2=NCCS2)cc1	-7.06%
CC1(C)CC(=O)C(C2=NC(C)(C)Cc3ccccc32)=C(O)C1	-7.77%
CC1=NC(C)(C)Cc2ccccc21	-5.42%
O=C(CN(C(=O)c1ccccc1)N1C(=O)CCC1=O)c1cccs1	-6.33%
CCC1(CC)NC(=O)N(CC(=O)N2N=C(c3ccc(Cl)cc3)CC2c2ccco2)C1=O (configuration not stated)	3.27%
CN1CC(=O)N(CC(=O)N2N=C(c3ccc(Cl)cc3)CC2c2ccco2)C1=O (configuration not stated)	22.3%
O=C(N[C@@H]1C/C=C\C[C@@H](CC(=O)N(CCO)Cc2ccccc2)C(=O)N[C@@H](c2ccccc2)COC1=O)OCC1c2ccccc2-c2ccccc21	3.32%
COc1cc2sc(-c3ccc(S(C)(=O)=O)cc3)c(C(=O)NCCCCO)c2cc1OC	4.06%
CCc1c(C)nc(N2CCN(c3cccc(OC)c3)CC2)[nH]c1=O	-3.6%
O=c1c2ccccc2nc(-c2ccc([N+](=O)[O-])cc2)n1O	30.3%
Cc1ccc(-c2nc3ccc(Cl)cc3c(=O)n2O)cc1	54.8%

SMILES	inhibition
CSCCCNC(=S)Nc1ccc(N2CCOCC2)cc1N1CCOCC1	6.87%
Cc1cc(C)c(C(=O)COC(=O)c2nn(C)c(=O)c3ccccc23)cc1C	-5.14%
Cc1ccc(Sc2ccc(C(=O)N3CCOCC3)cc2[N+](=O)[O-])cc1	0.73%
O=C(O)/C=C/C(=O)Nc1ccc(O)cc1	-6.75%
O=C(O)/C=C/C(=O)Nc1ccc(C(=O)c2ccccc2)cc1	3.27%
CC(=O)C[C@H](O)CC(=O)[C@H]1OC(=O)[C@H](C)CCCCc2ccccc21	-1.44%
O=C(O)c1cc(N/N=C/c2ccc(-c3ccc(F)cc3)o2)ccc1Cl	13.7%
CCCn1c(CCC(=O)Nc2ccccc2Cc2ccccc2)nc2cc(S(=O)(=O)N3CCOCC3)ccc21	-3.41%
CCOc1ccc2noc3c2c1C(=O)c1ccccc1-3	6.97%
COc1ccc2noc3c2c1C(=O)c1ccccc1-3	38.9%
NC(=O)COc1ncnc2scc(-c3ccc(F)cc3)c12	-9.11%
c1ccc2c(c1)ncn2-c1ccc(-c2ccnc(-c3ccncc3)n2)cc1	-0.53%
c1ccc(-c2nccc(-c3ccc(-n4cnc5ccccc54)cc3)n2)cc1	16%
CCN(CC)S(=O)(=O)c1cccc(C(=O)NCCCn2ccnc2)c1	3.66%
CN1CCc2cccc3c2C1Cc1ccc(O)c(O)c1-3 (configuration not stated)	35.5%
CN1CCc2cccc3c2[C@H]1Cc1ccc(O)c(O)c1-3	29.9% and 14.3% and 5.91%
CC1CCc2c(sc3ncnc(NCCN4CCOCC4)c23)C1 (configuration not stated)	1.22%
COCCCNc1ncnc2sc3c(c12)CCC(C)C3 (configuration not stated)	13.1%
COc1cc(C)cc(CN2CC=C(c3ccccc3)CC2)c1O	4.09%

SMILES	inhibition
Cn1nc(C(=O)NCC(c2cccs2)N2CCOCC2)c2ccccc2c1=O (configuration not stated)	-7.54%
CCOCCN1CCN(c2c(C)c(C)nc3cc(-c4cc(OC)cc(OC)c4)nn23)CC1	-16.2%
CCc1c(C)nc2cc(-c3cc(OC)cc(OC)c3)nn2c1N1CCN(CCN2CCOCC2)CC1	-1.99%
COc1ccc(OC)c(NC(=O)c2ccc(S(=O)(=O)N3CCN(C)CC3)cc2)c1	-1.22%
Cc1ccc(CNS(=O)(=O)c2ccc(-n3cnnn3)c(C)c2)cc1	5.67%
COc1cc(OC)cc(-c2c(C#Cc3ccsc3)c3cc(-c4ccc(CN5CCOCC5)cc4)ccc3n2C)c1	1.54%
COc1cccc(-c2c(-c3cc(OC)cc(OC)c3)n(C)c3ccc(-c4cnc(N5CCOCC5)nc4)cc23)c1	6.76%
COc1ccc(NS(=O)(=O)c2cccc(C(=O)N3CCN(Cc4ccc5c(c4)OCO5)CC3)c2)cc1	12.7%
O=C(/C=C/c1cn(-c2ccccc2)nc1-c1cccnc1)N1CCCCC1	-0.1%
O=Cc1cn(-c2ccccc2)nc1-c1cccnc1	-1.66%
Cc1nc2c(-c3ccccc3)c(C)nn2c(C)c1CCC(=O)N1CCC2(CC1)OCCO2	8.75%
COc1cc(/C=C/C(=O)OCC(=O)NCCc2ccccc2)ccc1OC(F)F	-11.9%
N#C/C(=C\c1ccc(Sc2nc3ccccc3[nH]2)o1)c1ccccc1	-1.33%
N#C/C(=C/c1ccc(Sc2nc3ccccc3[nH]2)o1)c1cccc(F)c1	3%
CCOC(=O)Cn1nc(C)n(-c2ccccc2)c1=O	-8.51%
CN(C)c1ncnc2c1ncn2C1OC(CO)C(O)C1O (configuration not stated)	-4.17%
C[C@H](Cc1ccccc1)Nc1ncnc2c1ncn2[C@@H]1O[C@H](CO)[C@@H](O)[C@H]1O	-4.76%
CCOc1ccccc1-n1nnnc1SCC(=O)OC	3.09%
Cc1cc(C)n2c(Br)c(CN3CCCC(C)C3)nc2n1 (configuration not stated)	-0.64%
